# Read-outs that look alike come from different tables or passages of the source.
# Columns and labels:
# Parameters in all cases: species or system human, MV4-11 + K-562 + COLO205 + SK-N-BE2 + OVCAR-8
# CLK1 = details: read-out: apparent Kd, n = 1
# CLK4 = details: read-out: apparent Kd, n = 1
# CSNK1D = details: read-out: apparent Kd; compound concentrations: 100 nM and 1000 nM (sheet 'Samples'), CATDS: 3.8251361436103803E-2; n = 1
# CSNK1E = details: read-out: apparent Kd; compound concentrations: 100 nM and 1000 nM (sheet 'Samples'), CATDS: 3.6903644151272202E-2; n = 1
# CSNK1G1 = details: read-out: apparent Kd; compound concentrations: 100 nM and 1000 nM (sheet 'Samples'), CATDS: 3.9062620233065198E-2; n = 1
# CSNK2A1;CSNK2A3 = details: read-out: apparent Kd; compound concentrations: 100 nM and 1000 nM (sheet 'Samples'), CATDS: 3.8692946827206802E-2; n = 1
# DYRK1A = details: read-out: apparent Kd, n = 1
# EIF2AK1 = details: read-out: apparent Kd; compound concentrations: 100 nM and 1000 nM (sheet 'Samples'), CATDS: 5.2303665150266299E-2; n = 1
# GAK = details: read-out: apparent Kd; compound concentrations: 100 nM and 1000 nM (sheet 'Samples'), CATDS: 7.9054270069147406E-2; n = 1
# MAPK10 = details: read-out: apparent Kd; compound concentrations: 100 nM and 1000 nM (sheet 'Samples'), CATDS: 6.4300767582532795E-2; n = 1
# MAPK8 = details: read-out: apparent Kd; compound concentrations: 100 nM and 1000 nM (sheet 'Samples'), CATDS: 0.19867179384424899; n = 1
# MAPK9 = details: read-out: apparent Kd; compound concentrations: 100 nM and 1000 nM (sheet 'Samples'), CATDS: 7.8815653035512301E-2; n = 1
# NUAK1 = details: read-out: apparent Kd, n = 1
# PIP4K2C = details: read-out: apparent Kd; compound concentrations: 100 nM and 1000 nM (sheet 'Samples'), CATDS: 4.1544409686620098E-2; n = 1
# PTK2B = details: read-out: apparent Kd; compound concentrations: 100 nM and 1000 nM (sheet 'Samples'), CATDS: 4.7862573300624302E-2; n = 1
# PTK2 = details: read-out: apparent Kd; compound concentrations: 100 nM and 1000 nM (sheet 'Samples'), CATDS: 4.8653444665563698E-2; n = 1
# RPS6KA1 = details: read-out: apparent Kd, n = 1
# TNK1 = details: read-out: apparent Kd; compound concentrations: 100 nM and 1000 nM (sheet 'Samples'), CATDS: 9.9368831187406595E-2; n = 1
# TTK = details: read-out: apparent Kd; compound concentrations: 100 nM and 1000 nM (sheet 'Samples'), CATDS: 7.5031677714786096E-2; n = 1
# CSNK1A1 = details: read-out: apparent Kd; compound concentrations:100 nM and 1000 nM (sheet 'Samples'); n = 1
# MAP3K5 = details: read-out: apparent Kd; compound concentrations:100 nM and 1000 nM (sheet 'Samples'); n = 1
# MAP3K6 = details: read-out: apparent Kd; compound concentrations:100 nM and 1000 nM (sheet 'Samples'); n = 1
# NUAK2 = details: read-out: apparent Kd; compound concentrations:100 nM and 1000 nM (sheet 'Samples'); n = 1
# PDGFRB = details: read-out: apparent Kd; compound concentrations:100 nM and 1000 nM (sheet 'Samples'); n = 1
# PI4KB = details: read-out: apparent Kd; compound concentrations:100 nM and 1000 nM (sheet 'Samples'); n = 1
# PKN2 = details: read-out: apparent Kd; compound concentrations:100 nM and 1000 nM (sheet 'Samples'); n = 1
# PRKD2 = details: read-out: apparent Kd; compound concentrations:100 nM and 1000 nM (sheet 'Samples'); n = 1
# PRKD3 = details: read-out: apparent Kd; compound concentrations:100 nM and 1000 nM (sheet 'Samples'); n = 1
# RPS6KA6 = details: read-out: apparent Kd; compound concentrations:100 nM and 1000 nM (sheet 'Samples'); n = 1
# RPS6KB1 = details: read-out: apparent Kd; compound concentrations:100 nM and 1000 nM (sheet 'Samples'); n = 1
# CDK6 = details: read-out: apparent Kd; compound concentrations: 100 nM and 1000 nM (sheet 'Samples'), CATDS: 9.94086879029107E-2; n = 1
# ERCC2 = details: read-out: apparent Kd; compound concentrations: 100 nM and 1000 nM (sheet 'Samples'), CATDS: 8.00195217918135E-2; n = 1
# ILK = details: read-out: apparent Kd; compound concentrations: 100 nM and 1000 nM (sheet 'Samples'), CATDS: 9.2277554070836695E-2; n = 1
# IRAK1 = details: read-out: apparent Kd; compound concentrations: 100 nM and 1000 nM (sheet 'Samples'), CATDS: 0.100374426884943; n = 1
# MAPK11 = details: read-out: apparent Kd; compound concentrations: 100 nM and 1000 nM (sheet 'Samples'), CATDS: 0.114875582953057; n = 1
# MAPK14 = details: read-out: apparent Kd; compound concentrations: 100 nM and 1000 nM (sheet 'Samples'), CATDS: 9.0546615649564399E-2; n = 1
# NQO1 = details: read-out: apparent Kd; compound concentrations: 100 nM and 1000 nM (sheet 'Samples'), CATDS: 0.102757075513336; n = 1
# PIK3CD = details: read-out: apparent Kd; compound concentrations: 100 nM and 1000 nM (sheet 'Samples'), CATDS: 0.395344018245397; n = 1
# PRKCQ = details: read-out: apparent Kd; compound concentrations: 100 nM and 1000 nM (sheet 'Samples'), CATDS: 8.2854130075837501E-2; n = 1
# RIOK2 = details: read-out: apparent Kd; compound concentrations: 100 nM and 1000 nM (sheet 'Samples'), CATDS: 7.9590231457497898E-2; n = 1
# [1] = compound concentrations:100 nM and 1000 nM (sheet 'Samples')
compound,measurement,setting,value
CCCN1CCC=C(c2ccc(Nc3nc(Nc4ccccc4C(N)=O)c4cc[nH]c4n3)c(C)c2)C1 [GSK994854A],potency estimated from few doses,"CLK1; compound concentrations: 100 nM and 1000 nM (sheet 'Samples'), CATDS: 7.5926373911313003E-2",0.392 µM
same,potency estimated from few doses,"CLK4; compound concentrations: 100 nM and 1000 nM (sheet 'Samples'), CATDS: 5.3158030493379999E-2",0.801 µM
same,potency estimated from few doses,CSNK1D,2.01 µM
same,potency estimated from few doses,CSNK1E,2.3 µM
same,potency estimated from few doses,CSNK1G1,1.87 µM
same,potency estimated from few doses,CSNK2A1;CSNK2A3,1.93 µM
same,potency estimated from few doses,"DYRK1A; compound concentrations: 100 nM and 1000 nM (sheet 'Samples'), CATDS: 3.9869758928983597E-2",1.74 µM
same,potency estimated from few doses,EIF2AK1,0.831 µM
same,potency estimated from few doses,GAK,0.365 µM
same,potency estimated from few doses,MAPK10,0.535 µM
same,potency estimated from few doses,MAPK8,0.094 µM
same,potency estimated from few doses,MAPK9,0.367 µM
same,potency estimated from few doses,"NUAK1; compound concentrations: 100 nM and 1000 nM (sheet 'Samples'), CATDS: 4.4301419887818799E-2",1.27 µM
same,potency estimated from few doses,PIP4K2C,1.53 µM
same,potency estimated from few doses,PTK2B,1.03 µM
same,potency estimated from few doses,PTK2,0.989 µM
same,potency estimated from few doses,"RPS6KA1; compound concentrations: 100 nM and 1000 nM (sheet 'Samples'), CATDS: 4.3998663303794899E-2",1.29 µM
same,potency estimated from few doses,TNK1,0.25 µM
same,potency estimated from few doses,TTK,0.4 µM
C[C@@H]1CCNC(=O)c2cc3ccc(C(=O)Nc4nc5ccccc5n4CCCN(C)C)cc3n21 [BI00645435],potency estimated from few doses,CLK1; [1],0.941 µM
same,potency estimated from few doses,CLK4; [1],0.931 µM
same,potency estimated from few doses,CSNK1A1,1 µM
same,potency estimated from few doses,DYRK1A; [1],2.1 µM
same,potency estimated from few doses,MAP3K5,2.3 µM
same,potency estimated from few doses,MAP3K6,1.7 µM
same,potency estimated from few doses,NUAK1; [1],0.11 µM
same,potency estimated from few doses,NUAK2,0.383 µM
same,potency estimated from few doses,PDGFRB,1.67 µM
same,potency estimated from few doses,PI4KB,0.581 µM
same,potency estimated from few doses,PKN2,1.76 µM
same,potency estimated from few doses,PRKD2,0.731 µM
same,potency estimated from few doses,PRKD3,1.48 µM
same,potency estimated from few doses,RPS6KA1; [1],0.529 µM
same,potency estimated from few doses,RPS6KA6,0.00539 µM
same,potency estimated from few doses,RPS6KB1,0.106 µM
Cl.Nc1c(C(=O)c2cccc(-c3cccnc3)c2)cnn1-c1ccc(F)cc1 [RO1162529-002],potency estimated from few doses,CDK6,1.19 µM
same,potency estimated from few doses,ERCC2,2.03 µM
same,potency estimated from few doses,ILK,1.41 µM
same,potency estimated from few doses,IRAK1,1.16 µM
same,potency estimated from few doses,MAPK11,0.877 µM
same,potency estimated from few doses,MAPK14,1.47 µM
same,potency estimated from few doses,NQO1,1.1 µM
same,potency estimated from few doses,PIK3CD,0.126 µM
same,potency estimated from few doses,PRKCQ,1.85 µM
same,potency estimated from few doses,RIOK2,2.06 µM

# — publication PMC11062922 (Nature Chemical Biology, 2023)
